PAFAH1B2 inh – inhibitors of human PAFAH1B2; inhibition, % at 3.39 µM; P68402; recombinant PAFAH1B2, FP-rhodamine activity probe, fluorescence polarization; hit rate 1.2% among 340,000;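 active = inhibition above the mean of all tested compounds plus 3 SD, cut at about 24% in these data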;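 note: 0% = enzyme with DMSO and 100% = wells lacking PAFAH1B2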
PAFAH1B3 inh – PAFAH1B3 (human) inhibition; inhibition, % at 3.39 µM; recombinant PAFAH1B3, FP-rhodamine probe, fluorescence polarization; Q15102; hit rate 0.28% among 340,000; AID 492972;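 active = inhibition above the screen-wide average of all tested compounds plus 3 SD, cut at about 25% in these data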;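 note: 0% = enzyme with DMSO only and 100% = wells lacking PAFAH1B3 protein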
Target sequence (Q15102 whole entry, looked up): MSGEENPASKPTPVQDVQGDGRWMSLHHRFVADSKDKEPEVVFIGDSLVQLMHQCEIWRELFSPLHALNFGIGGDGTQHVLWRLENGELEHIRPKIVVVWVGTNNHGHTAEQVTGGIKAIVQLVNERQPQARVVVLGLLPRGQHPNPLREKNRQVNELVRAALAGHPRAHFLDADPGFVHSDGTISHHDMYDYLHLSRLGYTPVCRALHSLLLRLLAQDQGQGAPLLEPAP
LYPLA1 inh – counter-screen for PME1 inhibitors: inhibitors of human LYPLA1 | O75608 | recombinant LYPLA1, FP-Rh probe fluorescence polarization | inhibition, % at 5.9 µM | hit rate 0.16% among 320,000 | AID 2174;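 active = inhibition above the mean of all tested compounds plus 3 SD, set per campaign, cut at about 14% in these data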;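 note: inhibitors block serine hydrolase probe labeling of LYPLA1 so polarization falls; 0% = enzyme with DMSO and 100% = wells lacking LYPLA1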
Target sequence (O75608 whole entry, looked up): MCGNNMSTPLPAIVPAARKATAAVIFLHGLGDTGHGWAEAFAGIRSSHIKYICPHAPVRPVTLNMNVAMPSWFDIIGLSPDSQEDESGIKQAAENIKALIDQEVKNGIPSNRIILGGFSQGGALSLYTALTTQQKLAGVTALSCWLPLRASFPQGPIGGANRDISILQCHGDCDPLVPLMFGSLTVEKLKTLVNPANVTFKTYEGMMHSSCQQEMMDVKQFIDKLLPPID
pPAFAH FP inh – inhibitors of human plasma PAF acetylhydrolase (pPAFAH) | Q13093 | recombinant pPAFAH, FP-rhodamine probe fluorescence polarization | inhibition, % at 3.39 µM | hit rate 1.5% among 330,000 | AID 463082;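 active = inhibition above the mean inhibition across the screen plus 3 SD, cut at about 25% in these data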;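 note: inhibitors block binding of the rhodamine activity-based probe so polarization drops; 0% = enzyme with DMSO and 100% = wells lacking pPAFAH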
LYPLA2 counter – counter-screen for PME1 inhibitors: inhibitors of human LYPLA2; O95372; recombinant LYPLA2, FP-Rh probe fluorescence polarization; inhibition, % at 5.9 µM; hit rate 0.38% among 320,000; AID 2177;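 active = inhibition above the screen-wide mean plus 3 SD, limit set per campaign, cut at about 26% in these data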;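 note: 0% = LYPLA2 with DMSO and 100% = wells lacking LYPLA2 enzyme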
PAFAH2 inh – PAFAH2 (human) inhibition | Q99487 | recombinant PAFAH2, FP-rhodamine activity probe, fluorescence polarization | inhibition, % at 3.39 µM | hit rate 0.99% among 340,000 | AID 492956;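 active = inhibition above the mean over all tested compounds plus 3 SD, cut at about 30% in these data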;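 note: inhibitors block probe labeling of enzyme so polarization drops; 0% = enzyme with DMSO and 100% = wells lacking PAFAH2 protein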
pPAFAH FP conf – confirmation of human plasma PAF acetylhydrolase (pPAFAH) inhibitors; inhibition, % at 3.39 µM; recombinant pPAFAH, FP-Rh probe fluorescence polarization; AID 463230; hit rate 72% among 2,300; shares compounds with pPAFAH FP inh;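 active = mean inhibition of the triplicate above the hit cutoff set for the earlier primary screen, cut at about 25% in these data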;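 note: 0% = enzyme with DMSO and 100% = wells lacking pPAFAH enzyme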
* = called active by the depositor; . = no result shown. Only some compounds are listed: those with a hit (about 2.9% of all), similar ones and a draw of the others.

SMILES	PAFAH1B2 inh	PAFAH1B3 inh	LYPLA1 inh	pPAFAH FP inh	LYPLA2 counter	PAFAH2 inh	pPAFAH FP conf
NC(=O)CC(NC(=O)c1ccccc1)c1ccc(N2CCN(c3ccccc3)CC2)c([N+](=O)[O-])c1 (stereo unspecified)	3	-4	-4	3	14	-1	.
COC(=O)C1=CN(Cc2ccc(OC)cc2)C=C(C(=O)OC)C1c1cc(OC)c(OC)c(OC)c1	15	3	6	0	2	3	.
O=C(O)c1ccc(N/N=C/c2ccc(-c3cccc(Cl)c3)o2)cc1	5	18	8	65*	8	16	47*
CCCCCCCCCCS(=O)(=O)N/N=C/c1ccc(O)cc1	3	-5	-5	38*	-2	3	44*
COc1ccc(OCc2ccc(C(=O)O)cc2)cc1	16	10	4	-1	6	-10	.
Cc1ccc(NS(=O)(=O)c2cccc(C(=O)NCC3(N(C)C)CCCCC3)c2)cc1	8	11	1	60*	3	6	53*
O=c1c(O)c(-c2ccc(O)c(O)c2)oc2cc(O)cc(O)c12	29*	53*	-20	53*	-18	1	82*
CC(C)(C)S(=O)(=O)/C(C#N)=N/Nc1ccc(Cl)cc1	6	10	-2	35*	-9	2	37*
CCOC(=O)N1CCC(NC(=O)CC2C(=O)NCCN2Cc2ccccc2F)CC1 (stereo unspecified)	2	9	5	49*	1	4	6
CC(=O)c1ccccc1NC(=O)Cn1c(=O)cnc2ccccc21	-8	6	-3	3	2	-5	.
N#C/C(=N\Nc1cccc(C(F)(F)F)c1)C(=O)c1ccsc1	11	7	11	37*	3	16	29*
CC1=NN(c2ccccc2)C(=O)/C1=C\C=C\c1ccccc1	.	.	0	7	3	.	.
CCOC(=O)c1c(-c2ccccc2)csc1NC(=O)/C(C#N)=C/c1ccc(O)c(OC)c1	8	21	-18	40*	-22	14	22
COc1cc(-c2nnc(SCc3cc(=O)oc4cc(O)c(O)cc34)o2)cc(OC)c1OC	4	28*	-4	59*	3	42*	75*
Cc1ccc(F)cc1NC(=O)CSCc1nc2sc(C)c(C)c2c(=O)[nH]1	1	-5	-2	-4	2	1	.
Cc1c(NC(=O)COC(=O)C2CC3C=CC2C3)c(=O)n(-c2ccccc2)n1C (stereo unspecified)	1	12	1	2	5	-3	.
NC(=O)c1cc(N)ccc1N1CCCC1	-2	7	2	4	9	-5	.
CCOc1ccc(-n2cc(-c3ccccc3)c3c(N4CCOCC4)ncnc32)cc1	3	6	3	13	-3	6	.
COc1ccccc1C(=O)OCC(=O)NC(=O)NC1CCCCC1	3	0	.	.	.	14	.
CCC(C(=O)NCc1ccc(C)cc1)c1ccccc1 (stereo unspecified)	5	4	0	1	7	-3	.
CCOC(=O)C(Oc1ccc(=O)[nH]n1)C(C)=O (stereo unspecified)	5	-4	2	6	5	2	.
Cc1c(Cl)cccc1NS(=O)(=O)c1ccc2c(c1)C1C=CCC1C(c1ccc(C(=O)O)cc1)N2 (stereo unspecified)	30*	37*	-8	92*	-7	60*	88*
CCC(=O)Nc1c(-c2ccc(C)cc2)c(=O)c2ccccc2n1C	3	7	.	.	.	2	.
CCCc1[nH]n(-c2ccc(F)cc2)c(=O)c1C=NCC1CCCO1 (stereo unspecified)	2	9	0	1	3	0	.
CNS(=O)(=O)c1cccc(C(=O)OCC(=O)NCc2ccccc2)c1	-2	11	2	0	-5	18	.
SMILES	PAFAH1B2 inh	PAFAH1B3 inh	LYPLA1 inh	pPAFAH FP inh	LYPLA2 counter	PAFAH2 inh	pPAFAH FP conf
O=C(COC(=O)c1ccc(Cl)nc1)Nc1ccc2c(c1)OCCO2	2	2	1	2	3	5	.
CCOc1ccc(S(=O)(=O)NC(C)C(=O)NCc2ccc3c(c2)OCO3)cc1 (stereo unspecified)	10	1	0	-3	-9	12	.
O=C(N/N=C/c1ccncc1)c1ccc2c(c1)OCO2	2	5	-2	41*	-2	9	-4
O=C(NNC(=O)c1cc2cc(Br)ccc2oc1=O)c1ccc(O)cc1O	1	16	-4	47*	-4	10	47*
O=C(COC(=O)c1ccccc1)Nc1ncc([N+](=O)[O-])s1	18	26*	.	56*	.	57*	38*
Oc1c(Br)cc(Br)cc1CNc1cccc2cccnc12	17	28*	-1	61*	14	24	25
CCOc1ccc([C@@H]2CC=C(C(=O)O)[C@H](c3cccc(Cl)c3)N2S(=O)(=O)c2ccc(C)cc2)cc1	19	3	-2	6	0	3	.
Cc1ccccc1Oc1ccc(-c2nc(N)nc(N)n2)cc1	1	-1	-3	39*	-1	3	22
O=C(c1cc([N+](=O)[O-])ccc1N1CCOCC1)N1CCN(S(=O)(=O)c2cc(Cl)ccc2Cl)CC1	-2	-1	1	0	7	7	.
CC(=O)N1c2ccc(S(=O)(=O)N3CCC(C(=O)Nc4cccc(Cl)c4)CC3)cc2CC1C (stereo unspecified)	2	6	-6	39*	-1	-2	8
O=C(c1ccccc1)c1ccc2nc(-c3ccco3)c(-c3ccco3)nc2c1	6	32*	-2	58*	6	31*	43*
CCn1c(SCc2nc3sc(C(=O)O)c(C)c3c(=O)[nH]2)nc2ccccc21	12	43*	-4	48*	0	16	47*
COc1ccc(OC)c(N2C(=O)[C@@H]3C(c4ccccc4Cl)=NO[C@@H]3C2=O)c1	5	6	-3	38*	-3	21	13
Cc1ccc(S(=O)(=O)N[C@H](C(=O)OCC(=O)N2N=C(c3ccc(Cl)cc3)CC2c2ccco2)C(C)C)cc1 (stereo partly specified)	-8	0	-4	40*	-9	1	9
O=C(N/N=C/c1ccc(Sc2ccccn2)o1)c1cc2ccccc2cc1O	9	19	-20	52*	-14	0	56*
CCOC(=O)c1ccc(COC(=O)c2nonc2N)cc1	4	8	-2	4	1	8	.
CC(CCc1ccco1)NC(=O)Cn1nc(Cc2ccncc2)c2ccccc2c1=O (stereo unspecified)	2	-1	-1	6	-1	-2	.
CCOc1ccc(-n2ccnc2)nn1	1	6	1	45*	-3	-8	4
Cn1ccc2cc(NC(=O)Nc3cccnc3)ccc21	5	20	-11	37*	-8	-16	7
